SENP6 block – SENP6 protease inhibition; AID 2599; inhibition, % at 10 µM; Recombinant SENP6 catalytic domain, aminoluciferin luminescence; 1.8% of 330,000 active;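 active means inhibition above about 50% at the single tested dose, limit read from the data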;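 further: plate controls were DMSO wells with enzyme for no effect and DMSO wells lacking enzyme for full effect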
Target sequence (Q9GZR1 628-1112 limits assumed): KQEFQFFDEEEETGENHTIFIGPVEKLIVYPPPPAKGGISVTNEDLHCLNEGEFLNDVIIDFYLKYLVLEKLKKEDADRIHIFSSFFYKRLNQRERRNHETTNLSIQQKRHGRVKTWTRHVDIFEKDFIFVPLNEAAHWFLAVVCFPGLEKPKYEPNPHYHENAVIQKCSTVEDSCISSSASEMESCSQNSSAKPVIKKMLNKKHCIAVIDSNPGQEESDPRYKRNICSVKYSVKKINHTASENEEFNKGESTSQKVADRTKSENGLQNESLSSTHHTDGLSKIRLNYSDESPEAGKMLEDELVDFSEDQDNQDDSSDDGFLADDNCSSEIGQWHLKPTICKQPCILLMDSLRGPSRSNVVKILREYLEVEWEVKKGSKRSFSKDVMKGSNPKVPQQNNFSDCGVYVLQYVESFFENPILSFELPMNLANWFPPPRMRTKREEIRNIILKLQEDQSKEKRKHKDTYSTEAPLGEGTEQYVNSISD
PPC-1+TRAIL kill – kills PPC-1 cancer cells in the presence of TRAIL. cell killing (% activity), % at 4 µM or 5 µM. 0.41% of 220,000 active. PPC-1 cells + TRAIL, ATPLite viability luminescence. AID 1443;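 active means cell killing above 50% in the first pass at 4 µM, then a duplicate retest at 5 µM averaging 50% or more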;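 further: plate controls were cells with TRAIL plus DMSO for no effect and medium-only wells lacking cells for full effect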
SENP7 inh – blocks the human protease SENP7 | recombinant SENP7, Z-RLRGG-aminoluciferin luminescence, 40 min | 1.5% of 330,000 active | Q9BQF6 | inhibition, % at 5 µM;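 active means inhibition above about 50% at the single test dose, limit read from the data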;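 further: plate controls were DMSO with enzyme for no effect and no enzyme buffer wells for full effect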
TRAIL sens C8 – caspase-8 TRAIL sensitization | inhibition (viability loss, TRAIL sensitization), % at 10 µM | NB7+C8 cells + TRAIL, ATPlite viability luminescence | 1% of 360,000 active | AID 624354;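 active means compounds causing at least 50% loss of cell viability in the single-dose screen, relative to plate controls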
SENP8 block-1 – inhibitors of human SENP8 protease. Q96LD8. purified SENP8, Z-RLRGG-aminoluciferin cleavage, luminescence. inhibition, % at 10 µM. 1.2% of 330,000 active; in the data active means inhibition above about 50%
SENP8 block-2 – SENP8 (human) protease inhibition; 0.64% of 360,000 active; inhibition, % at 20 µM; Q96LD8; recombinant SENP8, Nedd8 substrate fluorescence; AID 602440; in the data active means inhibition mostly above about 40%, no sharp cut-off; inactive means mostly below about 27%
SENP8 confirm – confirmation of human SENP8 protease inhibitors; shares compounds with SENP7 inh; Recombinant SENP8, Z-RLRGG-aminoluciferin luminescence, 60 min; inhibition, % at 12.5 µM; 40% of 6,200 active; AID 488912;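 active means mean inhibition across replicates above about 50%, limit read from the data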
SENP6 confirm – human SENP6 inhibition, confirmed; 58% of 6,200 active; recombinant SENP6, Z-RLRGG-aminoluciferin luminescence; shares compounds with SENP7 inh; inhibition, % at 12.5 µM; AID 488915
SENP7 conf – confirmation of human SENP7 protease inhibitors; shares compounds with SENP7 inh; recombinant SENP7, Z-RLRGG-aminoluciferin luminescence, 40 min; inhibition, % at 12.5 µM; 69% of 6,200 active; AID 488917
Casp3 SENP sel – selectivity test for SENP inhibitors: human caspase-3 inhibition; purified caspase-3, Z-DEVD-aminoluciferin luminescence, 60 min; inhibition, % at 12.5 µM; 60% of 6,200 active; AID 488918; shares compounds with SENP7 inh;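 active means mean inhibition above about 50%, limit read from the data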;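 further: plate controls were enzyme with DMSO for no effect and wells without caspase-3 for full effect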
Target sequence (P42574 28-227 limits assumed): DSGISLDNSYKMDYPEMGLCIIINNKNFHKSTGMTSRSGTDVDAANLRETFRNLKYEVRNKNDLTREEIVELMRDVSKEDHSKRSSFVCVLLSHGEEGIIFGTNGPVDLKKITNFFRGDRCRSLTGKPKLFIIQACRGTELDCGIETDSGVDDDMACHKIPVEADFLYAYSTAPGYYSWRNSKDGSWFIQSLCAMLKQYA
Luc interf – counter-screen for SENP inhibitors: luminescence interference; 39% of 6,200 active; shares compounds with SENP7 inh; inhibition, % at 12.5 µM; Pre-incubated SENP8/Z-RLRGG-aminoluciferin, luciferase luminescence interference;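 active means mean inhibition above about 50% when retested at one dose, limit read from the data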;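 further: plate controls were DMSO wells with completed reaction for no effect and substrate without enzyme for full effect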
Active calls of the source: *; i = inactive; . = no result shown. Compounds with a hit are over-represented: about 3% of the library has one in this group of screens.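 How the source made its calls, unless noted: active means mean inhibition above about 50% in the one-dose retest (limit read from the data); inactive means the rest.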

SMILES | SENP6 block | PPC-1+TRAIL kill | SENP7 inh | TRAIL sens C8 | SENP8 block-1 | SENP8 block-2 | SENP8 confirm | SENP6 confirm | SENP7 conf | Casp3 SENP sel | Luc interf
Cc1ccc(OCc2nc(-c3ccccn3)no2)cc1 | 40 | 10 | 60* | 21 | 23 | 3 | 43 | 45 | 80* | 71* | 44
CC1(C)C(=O)Nc2ccccc2N1C(=O)COC(=O)/C=C/c1ccc(OC(F)F)cc1 | 1 | . | -4 | -23 | 5 | 9 | . | . | . | . | .
Nc1c(SCCC(=O)O)ccc2c1C(=O)c1ccccc1C2=O | 89* | . | 45 | -1 | 84* | 31 | 93* | 93* | 98* | 94* | 92*
O=C(C[C@H]1C/C=C\C[C@@H](Cc2ccc(F)cc2)C(=O)OC[C@@H]2CCCN2C1=O)NCCO | -5 | . | 5 | -11 | -2 | 20 | . | . | . | . | .
CC(=O)c1cccc(OCC(=O)Nc2ccccc2N2CCOCC2)c1 | -2 | . | 5 | -14 | 6 | 5 | . | . | . | . | .
COc1cc(NC(=O)c2ccccn2)cc(OC)c1OC | -13 | -6 | -3 | 3 | -8 | 2 | . | . | . | . | .
Cn1cc(/C=C/C(=O)c2ccccc2)c2ccccc21 | 69* | 35 | 79* | 60* | 63* | -252 | 6 | 74* | 89* | 45 | 43
COc1ccc2nc(NC(=O)Nc3ccccc3OC)sc2c1 | 81* | . | 93* | 44 | 44 | 8 | -8 | -7 | 7 | 64* | -3
CN(C)c1ccc(C(=O)/C=C/c2cccnc2)cc1 | -11 | . | -8 | 11 | -10 | -22 | . | . | . | . | .
CC(CC(=O)NCCc1ccc(F)cc1)c1ccccc1 (stereo unspecified) | -10 | . | -3 | -10 | 1 | 5 | . | . | . | . | .
Cc1ccccc1NC(=O)c1onc2c1CCCC2 | 83* | 16 | 55* | 23 | 66* | 8 | 22 | 63* | 90* | 85* | 72*
O=C(O)c1ccc(S(=O)(=O)N(Cc2ccccc2)C2CCCCC2)cc1 | -1 | . | 3 | 5 | 1 | 13 | . | . | . | . | .
COc1ccc(CNC(=O)CSc2nccn(-c3ccc(F)c(F)c3)c2=O)cc1 | -2 | . | -2 | 1 | -2 | -419 | . | . | . | . | .
Cc1c(C(=O)Nc2ccc(Nc3ccccc3)cc2)cccc1[N+](=O)[O-] | 8 | . | 0 | 4 | 0 | 20 | . | . | . | . | .
Cc1cccnc1Nc1nc(-c2ccc(F)cc2)cs1 | 92* | . | 93* | -3 | 89* | 27 | 89* | 93* | 101* | 74* | 53*
O=C(CN(c1cccc(C(F)(F)F)c1)S(=O)(=O)c1ccc(Cl)c([N+](=O)[O-])c1)NCc1ccccc1 | -10 | 47 | -5 | -6 | -11 | 3 | . | . | . | . | .
O=C(O)c1cccc(Nc2ncnc3c2cnn3-c2ccccc2)c1 | 97* | 20 | 90* | 13 | 90* | -43 | 95* | 95* | 101* | 50 | 92*
Cc1cc(C)c(S(=O)(=O)/N=C2/C=C(SCC(=O)O)C(=O)c3ccccc32)cc1C | 62* | 35 | 18 | 3 | 28 | 54* | 15 | 36 | 5 | -1 | -6
CCCCn1c(SCC(=O)NNC(=O)c2ccccc2)n[nH]c1=O | 8 | . | 0 | 12 | 4 | 10 | . | . | . | . | .
Cc1cnc(NC(=O)C2COc3ccccc3O2)s1 (stereo unspecified) | 58* | 12 | 65* | 19 | 52* | 6 | 69* | 68* | 89* | 79* | 73*
O=C(/C=C/c1ccc(O)c(O)c1)NC(=O)c1ccccc1O | 74* | . | 59* | 42 | 69* | -7 | 0 | 64* | 90* | 38 | 74*
CC1=NN(C(N)=S)C(=O)C1N=Nc1ccc(C)cc1C (stereo unspecified) | 92* | -7 | 68* | . | 81* | . | 41 | 58* | 70* | 68* | 29
O=C(Nc1ccc(Cl)cn1)c1ccccc1F | 82* | 45 | 80* | 36 | 64* | -3 | 2 | 71* | 93* | 85* | 42
CC1=NN(c2ccccc2)C(=O)/C1=C/c1c(O)n(-c2ccc(F)c(Cl)c2)[nH]c1=O | 84* | 10 | -6 | . | 78* | . | 5 | 66* | 59* | 4 | 55*
O=C(/C=C/Nc1ccc(F)c(Cl)c1)c1ccco1 | 70* | 30 | 27 | 12 | 45 | -378 | 67* | 66* | 88* | 56* | 14
SMILES | SENP6 block | PPC-1+TRAIL kill | SENP7 inh | TRAIL sens C8 | SENP8 block-1 | SENP8 block-2 | SENP8 confirm | SENP6 confirm | SENP7 conf | Casp3 SENP sel | Luc interf
COc1cc(CN(CC2CCCO2)C(=O)c2cccs2)cc(OC)c1OC (stereo unspecified) | 12 | . | 78* | -4 | -3 | 14 | -5 | -6 | -8 | 2 | 6
O=c1c2ccccc2ncn1-c1cccc(Br)c1 | -50 | . | 0 | -8 | 4 | 17 | . | . | . | . | .
COc1cccc(CN2CC(C(=O)NCCc3nccs3)CCC2=O)c1 (stereo unspecified) | . | . | . | -3 | . | 4 | . | . | . | . | .
CC(=O)Nc1ccc(NC(=O)C(C)OC(=O)[C@@H]2CCCN2C(=O)c2cccs2)cc1 (stereo partly specified) | -4 | . | 9 | -11 | -2 | 12 | . | . | . | . | .
Cc1cccc(-n2nc(C)cc2N)c1 | -16 | 4 | 8 | -6 | -1 | 8 | . | . | . | . | .
COc1ccc(CCn2c(N)c(C#N)c3nc4ccccc4nc32)cc1OC | 62* | 9 | 46 | -2 | 54* | -446 | -2 | 22 | 4 | 6 | 2
COc1ccsc1NC(=O)OCc1ccc(Cl)cc1 | 50* | . | 38 | -5 | 49 | 2 | 58* | 56* | 84* | 55* | 62*
COc1ccc(Cl)cc1-c1nc(-c2ccc(Br)o2)no1 | -24 | 15 | 2 | 21 | -1 | -13 | . | . | . | . | .
O=C(Nc1scc(-c2ccccc2)c1C(=O)O)c1ccco1 | 71* | 19 | 44 | 15 | 47 | -94 | 62* | 60* | 87* | 83* | 76*
N/C(=N\OCc1ccccc1)c1nonc1N | 61* | 9 | 69* | -2 | 55* | 22 | 62* | 61* | 89* | 83* | 72*
O=C(NCCOc1ccccc1)C1CCC(=O)N(CCCN2CCCC2=O)C1 (stereo unspecified) | -3 | . | 4 | -12 | -1 | 6 | . | . | . | . | .
CN(CCO)c1nc(N)c2c(N)nc3c(c2c1C#N)CC(=O)N3C1CCCC1 | 91* | 18 | 96* | . | 96* | . | 11 | 10 | -7 | -2 | -1
Cc1ccc2c(Cl)c(C(=O)N/N=C/c3cccn3C)sc2c1 | 39 | 29 | 84* | 12 | 29 | -5 | 10 | 8 | -5 | 11 | 1
O=C1N/C(=C\c2ccccc2)c2ccccc21 | 14 | 7 | 1 | 5 | -19 | -130 | . | . | . | . | .

Screening results deposited in PubChem BioAssay by Sanford-Burnham Center for Chemical Genomics.
